High-throughput results (PubChem BioAssay)
Most compounds without a hit are left out; they make up all but 1.1% or so of the library.
TrxR1 inh – qHTS Assay for Inhibitors of Mammalian Selenoprotein Thioredoxin Reductase 1 (TrxR1): qHTS | Thioredoxin reductase 1, cytoplasmic (Rattus norvegicus), O89049 | recombinant rTrxR1, NADPH fluorescence consumption, selenite substrate | Potency, µM (titrated, usually from 114 µM), actives largely listed as inhibitors | 390,000 tested, 1% active; note: nearly all actives have a fitted effect of over 65% in size
Target sequence (O89049 whole entry, looked up): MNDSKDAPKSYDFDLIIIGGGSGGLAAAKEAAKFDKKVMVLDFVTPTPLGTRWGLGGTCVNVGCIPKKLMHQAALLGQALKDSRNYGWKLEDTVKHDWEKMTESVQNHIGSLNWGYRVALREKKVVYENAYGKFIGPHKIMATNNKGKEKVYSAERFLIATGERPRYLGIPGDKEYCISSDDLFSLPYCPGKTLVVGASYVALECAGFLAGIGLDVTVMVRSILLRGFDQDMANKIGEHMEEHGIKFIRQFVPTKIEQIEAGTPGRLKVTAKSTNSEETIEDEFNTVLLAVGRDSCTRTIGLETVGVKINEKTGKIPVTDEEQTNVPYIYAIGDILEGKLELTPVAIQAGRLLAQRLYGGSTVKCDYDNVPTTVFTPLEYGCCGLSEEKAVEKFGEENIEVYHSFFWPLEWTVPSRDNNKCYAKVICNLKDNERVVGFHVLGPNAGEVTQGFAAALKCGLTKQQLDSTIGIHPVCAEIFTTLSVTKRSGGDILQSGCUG
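Rat TrxR1 (90 nM in the dispensed reagent) was pre-reduced with 400 uM NADPH for 5 min at room temperature, then incubated with compound for 15 min. After 400 uM selenite was added, NADPH fluorescence (Ex 340/Em 450 nm) was followed for 8 min.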
mIDH1 inhibitor – qHTS for Inhibitors of mutant isocitrate dehydrogenase 1 (IDH1): qHTS; 390,000 tested, 0.093% active; IDH1-R132H enzyme, NADPH consumption, diaphorase/resazurin fluorescence; Potency, µM (highest dose often 76.6 µM), hits mostly inhibitors; Isocitrate dehydrogenase [NADP] cytoplasmic (Homo sapiens), O75874; note: nearly all actives have a fitted effect of over 65% in size
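IDH1-R132H (0.5 ug/mL dispensed) in pH 7.5 Tris buffer was preincubated 30 min with compound, then given a substrate mix of 0.016 mM NADPH and 2 mM alpha-KG for 80 min at room temperature; remaining NADPH was read by diaphorase/resazurin fluorescence.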
Eya2 phos inh – qHTS Assay for Inhibitors of the Phosphatase Activity of Eya2. Potency, µM (series often up to 76.9 µM), usual class: inhibitors. 330,000 tested, 0.006% active. AID 488837, 2010. Protein phosphatase EYA2 (Homo sapiens), O00167. recombinant Eya2, OMFP fluorescence dephosphorylation (OMFP is methylfluorescein phosphate)
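Eya2 (0.2 uM) preincubated 10 min at ambient with compound, then OMFP substrate added at 50 uM; 10 min reaction in 50 mM HEPES pH 7.5, 50 mM NaCl, 5 uM MgCl2, 0.05% BSA, 1 mM DTT. Fluorescence read at Ex 485/Em 525 nm.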
TrxR1 substrate – qHTS Assay for Substrates of Mammalian Selenoprotein Thioredoxin Reductase 1 (TrxR1): qHTS. purified TrxR1 substrate turnover, NADPH consumption readout. Potency, µM (titrated, usually from 114 µM). 390,000 tested, 0.01% active. AID 588456, 2011; note: nearly all actives have a fitted effect of over 50% in size
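Rat TrxR1, dispensed at 90 nM, was prereduced with 400 uM NADPH (final) for 5 min at ~22 deg C, then incubated with compound 15 min before 400 uM selenite. A first-read NADPH fluorescence drop versus no-compound background flagged substrates.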
RGS4 inh – Inhibitors of Regulator of G Protein Signaling (RGS) 4: qHTS; 390,000 tested, 0.039% active; Potency, µM (titrated, usually from 114 µM), hits mostly inhibitors; AID 504845, 2011; Regulator of G-protein signaling 4 (Homo sapiens), P49798; Transcreener GDP fluorescence polarization, RGS4-accelerated GTP hydrolysis; note: nearly all actives have a fitted effect of over 75% in size
Target sequence (P49798 whole entry, looked up): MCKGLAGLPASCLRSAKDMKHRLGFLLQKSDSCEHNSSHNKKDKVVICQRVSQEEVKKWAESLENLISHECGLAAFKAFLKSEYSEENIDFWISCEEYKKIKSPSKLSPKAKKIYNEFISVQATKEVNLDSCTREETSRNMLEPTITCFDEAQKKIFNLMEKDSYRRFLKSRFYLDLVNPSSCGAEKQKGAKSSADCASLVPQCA
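MLSMR compounds (23 nl, pin-transferred) preincubated 10 min at room temperature with a 500nM (2x) first reagent, then RGS4 at 900nM (2x) plus Transcreener GDP mix added; fluorescence polarization (620/688 nm) read before and after 90 min at 30 °C.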
Large screens that a line does not name were inactive. Calls come from the whole dose curve; as a rule, active = well fitted curve in the direction sought with a large enough effect; inconclusive = small, poorly fitted or top-dose-only effect, or another doubt; inactive = no such curve, though single readings can be large; an effect the other way counts as inactive or inconclusive.

Cc1ccc(C)c(S(=O)(=O)N(C)c2ccc(OC(=O)CN3C(=O)NC4(CCCC4)C3=O)cc2)c1	none (no result: Eya2 phos inh)
Cn1c(C(=O)OCC(=O)NCc2ccco2)cc2sccc21	TrxR1 inh 25.1µM
C=CCNc1nc2c(c(=O)[nH]c(=O)n2C)n1CCOc1ccccc1	none
Cc1oc(-c2cccs2)nc1CNC[C@H]1O[C@@H](n2cnc(C(N)=O)n2)[C@H](O)[C@@H]1O	none (no result: Eya2 phos inh)
CC1CCC(NC(=O)c2ccc(NS(=O)(=O)c3ccc4[nH]c(=O)[nH]c4c3)cc2)CC1 (stereo unspecified)	none
CN(C)S(=O)(=O)c1cccc(NC(=O)COC(=O)c2ccc([N+](=O)[O-])o2)c1	TrxR1 inh 25µM
CCOc1cc(NC(=S)NCCCN2CCOCC2)c(OCC)cc1NC(=O)c1cccs1	none
N#Cc1ccc(CSc2nnc(Cc3cccs3)n2Cc2ccco2)cc1	TrxR1 inh 40µM
COC(=O)c1c(-c2ccccc2)csc1NC(=O)CSc1ncnc2sc(C)c(C)c12	none
COc1ccc(C(=O)n2nnc3ccccc32)cc1Br	TrxR1 inh 4µM
CCC(=O)Nc1sc2c(c1C(=O)Nc1ccc(Br)cc1)CCCCC2	TrxR1 inh 56.2µM, RGS4 inh inconclusive (no result: Eya2 phos inh)
CCNC(=O)C/C(C)=N/NC(=O)C12CC3CC(CC(C3)C1)C2	TrxR1 inh 25µM
CN(C)Cc1ccc(CNC(=O)c2ccc(Cl)c(S(=O)(=O)NC3CC3)c2)cc1	none
Cc1ccc(CS(=O)(=O)c2ccc(C(=O)N3CCCCC3)cc2[N+](=O)[O-])cc1	none
CCOc1ccc(N2C(=O)/C(=C/c3ccco3)N(C)C2=S)cc1	TrxR1 inh inconclusive
O=C(NCc1ccc2c(c1)CCN2C(=O)c1ccc(Cl)cc1)c1cccc(F)c1	none (no result: Eya2 phos inh)
CCN(CC)CCCNc1nc(N)c([N+](=O)[O-])c(N2CCCCCC2)n1	none
CCSc1nnc(NC(=O)CSc2nc3c(c(=O)n2CC)SC(C)C3)s1 (stereo unspecified)	none
CCC(=O)OCCNc1cc(Sc2nccn2C)c2nonc2c1[N+](=O)[O-]	TrxR1 inh 0.282µM, RGS4 inh inconclusive
Cc1cc(NS(=O)(=O)c2ccc(NC(=S)NC(=O)c3ccc(Br)cc3)cc2)no1	TrxR1 inh 45µM
CCN(CC)c1ccc2c(c1)oc(=O)c1c(Cl)cc(=O)oc12	TrxR1 inh 35µM, mIDH1 inhibitor inconclusive, RGS4 inh inconclusive
COc1cc2c(NC3CCN(C)CC3)nc(N3CCCN(C)CC3)nc2cc1OCC1CCCNC1 (stereo unspecified)	TrxR1 inh 32µM (no result: mIDH1 inhibitor, Eya2 phos inh, RGS4 inh)
O=[N+]([O-])c1ccc(Sc2nnnn2-c2ccccc2)nc1	TrxR1 inh 13µM
O=C(/C=C/c1cccc([N+](=O)[O-])c1)c1ccc([N+](=O)[O-])o1	TrxR1 inh 1.1µM, mIDH1 inhibitor inconclusive (no result: Eya2 phos inh)
O=c1oc2c(CN3CCN(CCO)CC3)c(O)ccc2cc1-c1ccccn1	TrxR1 inh 45µM
Cn1cnnc1SCC(=O)c1cc2ccccc2oc1=O	TrxR1 inh 7.1µM
O=C1CSC2(C(=O)N(Cc3cccc(F)c3)c3ccccc32)N1c1cccc(C(F)(F)F)c1 (stereo unspecified)	none (no result: Eya2 phos inh)
O=C(CNC(=O)c1ccccc1F)c1ccccc1	none
COc1ccc(CCN2C(=O)c3[nH]nc(-c4ccccc4O)c3C2c2cccc(O)c2)cc1OC (stereo unspecified)	none
CCCC(=O)OCCNc1cc(Sc2nc3ccccc3[nH]2)c2nonc2c1[N+](=O)[O-]	TrxR1 inh 1µM, RGS4 inh inconclusive
Cc1ccc(C2CC(c3cccs3)=NN2C(=O)CCl)cc1 (stereo unspecified)	TrxR1 inh 13µM
CC(=O)O[C@@H]1[C@@H](O)CN[C@@H]1Cc1ccccc1	TrxR1 inh 40µM (no result: mIDH1 inhibitor, Eya2 phos inh)
N#CC(C#N)=C1c2cc(S(=O)(=O)NCCO)ccc2-c2ccc(S(=O)(=O)NCCO)cc21	TrxR1 inh 3.55µM
N#CC1=C(N)Oc2cc3ccccc3cc2C1c1cccnc1 (stereo unspecified)	none
O=C1NC(=O)/C(=C\c2ccc(N3CCOCC3)o2)N1	TrxR1 inh 8.9µM, RGS4 inh inconclusive
Cc1cc2n(n1)SC(Nc1ccc(F)c(Cl)c1)N2 (stereo unspecified)	TrxR1 inh 14µM
CCN(CCO)C(=O)CC1C(=O)NCCN1Cc1c(F)cccc1Cl (stereo unspecified)	none
COc1ccc(C2=Nn3c(nnc3-c3ccccc3Cl)SC2)cc1OC1CCCC1	TrxR1 inh 7.1µM (no result: mIDH1 inhibitor)
COc1cc2nc(N3CCCN(C)CC3)nc(NC3CCN(C)CC3)c2cc1OC	TrxR1 inh inconclusive (no result: mIDH1 inhibitor, Eya2 phos inh, RGS4 inh)
CCN(Cc1ccncc1)Cc1c(O)ccc2ccccc12	TrxR1 inh 5µM
CCc1cc(SC#N)cc(CC)c1NC(=O)CCl	TrxR1 inh 25µM, mIDH1 inhibitor inconclusive
CC(=O)OCCCNc1cc(Sc2ccc(Cl)cc2)c2nonc2c1[N+](=O)[O-]	TrxR1 inh 3.16µM
N#CC(C#N)=C1c2cc(S(N)(=O)=O)ccc2-c2ccc(S(N)(=O)=O)cc21	TrxR1 inh 10µM
COc1ccc(N2C(=O)CC(Cc3ccccc3)C2=O)cc1 (stereo unspecified)	none
C=CCOC(=O)C1=C(C)NC(SCC(=O)Nc2ccc(C)c(Cl)c2)=C(C#N)C1c1ccco1 (stereo unspecified)	none
COC(=O)c1[nH]c2cc(OC)c(OC)cc2c1NC(=O)CN1CCN(Cc2ccccc2)CC1	none (no result: TrxR1 inh, mIDH1 inhibitor, TrxR1 substrate, RGS4 inh)
CSc1ccccc1OCc1cc(C(=O)N(C)Cc2ccc(C)o2)no1	TrxR1 inh 35µM, RGS4 inh inconclusive
CCC(=O)Nc1sc2c(c1C(=O)Nc1cccc(C)c1)CCCC2	none (no result: Eya2 phos inh)
O=C(NCCc1ccccc1)c1noc2c1CCc1ccccc1-2	TrxR1 inh inconclusive
CCOC(=O)C1(Cc2cccc(OC)c2)CCCN(C(=O)c2ccc(OC)o2)C1 (stereo unspecified)	TrxR1 inh 50µM
N#Cc1ccc(CSc2nnc(-c3ccccc3)n2Cc2ccco2)cc1	none
